# Laboratory results published in ChEMBL document CHEMBL2218924, “A broad activity screen in support of a chemogenomic map for kinase signalling research and drug discovery” (Biochem J, 2013).
# Target: MAP kinase-activated protein kinase 3 (Homo sapiens) (UniProt Q16644)
# Conditions: at 1 µM
# MAP kinase-activated protein kinase 3 (Homo sapiens), sequence (Q16644 whole entry, looked up): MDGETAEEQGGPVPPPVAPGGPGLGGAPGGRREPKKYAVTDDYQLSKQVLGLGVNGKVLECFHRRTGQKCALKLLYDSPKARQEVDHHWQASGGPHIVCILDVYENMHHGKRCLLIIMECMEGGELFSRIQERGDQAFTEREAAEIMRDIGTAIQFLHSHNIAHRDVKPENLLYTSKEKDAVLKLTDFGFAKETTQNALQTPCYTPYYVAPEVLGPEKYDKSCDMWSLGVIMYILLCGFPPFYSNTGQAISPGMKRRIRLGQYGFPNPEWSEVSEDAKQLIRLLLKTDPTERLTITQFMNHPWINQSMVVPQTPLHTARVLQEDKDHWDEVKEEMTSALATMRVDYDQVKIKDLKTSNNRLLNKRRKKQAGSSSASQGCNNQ
row,SMILES,residual activity
1,CN(C)CCCn1cc(C2=C(c3c[nH]c4ccccc34)C(=O)NC2=O)c2ccccc21,137%
2,Oc1n[nH]c2nnc(-c3c(-c4ccccc4)nn4ccccc34)cc12,98%
3,Cc1cc2ncc(-c3ccccc3)nc2cc1C,135%
4,CC(=O)O/N=C1\C(=C2\C(=O)Nc3cc(Br)ccc32)Nc2ccccc21,97%
5,O=c1cc(N2CCOCC2)oc2c1ccc1ccccc12,127%
6,Cn1c2ccccc2c2c3c(c4c5ccccc5n(CCC#N)c4c21)CNC3=O,131%
7,Nc1ncnc2[nH]nc(Nc3ccc(F)cc3)c12,107%
8,O=C1NC(=O)c2cc(Nc3ccc(F)cc3)c(Nc3ccc(F)cc3)cc21,90%
9,COc1ccc2c(c1)c(C1=C(c3c[nH]c4ccccc34)C(=O)NC1=O)cn2CCCN(C)C,103%
10,COc1ccc(CNc2nc(N(CCO)CCO)nc3c2ncn3C(C)C)cc1,110%
11,O=C1Cc2c([nH]c3ccc([N+](=O)[O-])cc23)-c2ccccc2N1,75%
12,N#CCCc1ccc2c(c1)-c1[nH]c3ccc([N+](=O)[O-])cc3c1CC(=O)N2,100%
13,NC(=O)Nc1sc(-c2ccc(F)cc2)cc1C(N)=O,98%
14,COc1ccc(OC)c2c(=S)c3ccccc3[nH]c12,100%
15,CC(C)(C)n1nc(Cc2cccc3ccccc23)c2c(N)ncnc21,116%
16,O=[N+]([O-])c1ccc(-c2nc(-c3ccc(F)cc3)c(-c3ccncc3)[nH]2)cc1,105%
17,NC(=O)c1ccc2[nH]c(-c3ccc(Oc4ccc(Cl)cc4)cc3)nc2c1,111%
18,COc1cc2ncnc(Nc3ccc(Oc4ccccc4)cc3)c2cc1OC,118%

row,SMILES,residual activity
1,Nc1nc(Nc2ccc(S(N)(=O)=O)cc2)nn1C(=S)Nc1c(F)cccc1F,97%
2,NCCNc1ncc(C(N)=O)c(Nc2cccc(C(F)(F)F)c2)n1,106%
3,Nc1ccc2ncnc(NCCc3ccc(Oc4ccccc4)cc3)c2c1,117%
4,Cc1nc(-c2ccccc2)c(-c2ccncc2)o1,103%
5,O=C1NC(=O)C(c2cn(CCCn3ccnc3)c3ccccc23)=C1Nc1ccccc1,126%
6,CCN(CC)CCCCN1c2ccccc2Oc2ccc(Cl)cc21,115%
7,O=C1Nc2cc(Br)ccc2/C1=C1/Nc2ccccc2/C1=N\O,98%
8,CC#CC(=O)Nc1cc2c(Nc3ccc(F)c(Cl)c3)ncnc2cn1,104%
9,Nc1nc(Nc2ccc(S(N)(=O)=O)cc2)nn1C(=O)c1c(F)cccc1F,103%
10,Cc1nc2cc3nc(-c4cccs4)cnc3cc2n1C,114%
11,COc1ccc(S(=O)(=O)N(CCO)c2ccccc2CN(C)C/C=C/c2ccc(Cl)cc2)cc1,118%
12,O=c1cc(-c2cccc3c2Sc2ccccc2S3)oc(N2CCOCC2)c1,115%
13,CO[C@H]1C[C@@H]2CC[C@@H](C)[C@@](O)(O2)C(=O)C(=O)N2CCCC[C@H]2C(=O)O[C@H]([C@H](C)C[C@@H]2CC[C@@H](O)[C@H](OC)C2)CC(=O)[C@H](C)/C=C(\C)[C@@H](O)[C@@H](OC)C(=O)[C@H](C)C[C@H](C)/C=C/C=C/C=C/1C,103%
14,c1ccc(-c2n[nH]cc2-c2ccnc3ccccc23)nc1,109%
15,Oc1c2ccccc2c2c3c(cccc13)N=N2,100%
16,Nc1n[nH]c2nnc(-c3c(-c4ccccc4)nn4ccccc34)cc12,99%
17,C[C@@H](N)[C@H]1CC[C@H](C(=O)Nc2ccncc2)CC1,90%
18,Nc1n[nH]c2nc3ccccc3nc12,99%
